# Source: PubChem (The Scripps Research Institute Molecular Screening Center)
# PRMT1 FP inh: inhibitors of human PRMT1 | Q99873 | recombinant PRMT1, activity-based probe fluorescence polarization | inhibition, % at 2.79 µM | 370,000 compounds, 1.3% hits;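 active = inhibition above about 21% made by adding two undisclosed values, limit read from the data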
# LEDGF integ inh: blocks HIV-1 LEDGF/p75-dependent DNA integration; TR-FRET IN-LEDGF/p75 DNA integration, Eu/Cy5; inhibition, % at 3.7 µM; 370,000 compounds, 0.64% hits;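 active = inhibition above the screen-wide mean plus 3 SD, cut at about 13% in these data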;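 also: signal is the Cy5 over europium emission ratio at 671 and 618 nm; 0% = plate median of compound wells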
# MBD2 inh: blocks human MBD2 binding to methylated DNA | Q9UBB5 | TR-FRET, MBD2 binding to methylated oligonucleotide | inhibition, % at 4.4 µM | 370,000 compounds, 0.31% hits; in the data active = inhibition above about 13%
# Target sequence (Q9UBB5 whole entry, looked up): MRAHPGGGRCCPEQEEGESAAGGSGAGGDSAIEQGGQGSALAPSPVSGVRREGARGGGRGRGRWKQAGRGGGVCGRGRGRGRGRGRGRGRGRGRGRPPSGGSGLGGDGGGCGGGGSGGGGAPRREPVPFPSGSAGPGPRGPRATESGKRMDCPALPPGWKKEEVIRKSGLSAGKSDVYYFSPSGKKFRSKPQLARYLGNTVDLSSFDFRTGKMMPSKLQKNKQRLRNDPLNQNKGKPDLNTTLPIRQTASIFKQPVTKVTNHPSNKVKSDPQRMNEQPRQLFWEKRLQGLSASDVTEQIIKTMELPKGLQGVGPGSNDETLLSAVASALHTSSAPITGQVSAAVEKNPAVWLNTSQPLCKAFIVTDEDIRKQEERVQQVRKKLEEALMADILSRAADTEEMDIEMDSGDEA
# UHRF1 MBD2 ctr: UHRF1 methyl-DNA binding inhibition. Q96T88. UHRF1 binding to methylated oligo, TR-FRET. inhibition, % at 4.4 µM. 370,000 compounds, 0.75% hits; in the data active = inhibition above about 21%;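 also: UHRF1 SRA domain binding a hemimethylated CpG hairpin DNA probe; 0% = median of test compound wells and 100% = reference inhibitor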
# Active calls of the source: *; ! = repeats disagree. The list is not random: actives were taken first. Their share in the collection is about 2.5%.
SMILES,PRMT1 FP inh,LEDGF integ inh,MBD2 inh,UHRF1 MBD2 ctr
CC(C)OCCCn1c(=NC(=O)c2cccs2)c(C#N)cc2c(=O)n3ccccc3nc21,15.1,8.7,5.8,30.2*
CCOC(=O)C1=C(C)N=c2s/c(=C\c3ccc(C(=O)O)cc3)c(=O)n2C1c1ccc(OC)cc1OC (stereo not given),7.5,-0.4,5.4,1.8
Cc1nc2ccc(C(=O)N3c4ccccc4CC3C)cc2s1 (stereo not given),2.1,-1.9,5.4,23.2*
Cc1ccc2nc(/C(C#N)=C\c3ccc(N4CCOCC4)o3)[nH]c2c1,20.2,4.8,-7.9,-6.2
COc1ccc(Cc2c(-c3ccc(C#N)cc3)nc3c(Cl)cc(C(F)(F)F)cn23)c(C)c1,-4.3,2.2,1.4,17.9
CCC1(CC)NC(=O)N(CC(=O)OCn2nnc3ccccc3c2=O)C1=O,-4.6,1.0,8.9,21.2*
COC(=O)C[C@H]1CC[C@@H]2[C@@H](COc3ccc(NC(=O)c4ccno4)cc3C(=O)N2C)O1,2.9,3.1,6.7,2.4
CCc1cc(C(=O)c2ccc(Br)cc2)c(NC(=O)CN(CC)CC)s1,-1.5,0.0,-5.0,-3.5
N=C1C(c2nc3ccccc3s2)=C(O)CN1NC(=O)c1ccccc1[N+](=O)[O-],1.3,-0.5,3.4,0.5
CCc1ccc(NC(=O)c2cnc3scc(C)n3c2=O)cc1,-3.5,0.4,0.8,46.0*
COc1ccc(/C=C2\CC3(OC(=O)c4ccco4)CCCN2C3)cc1 (stereo not given),-0.1,-0.8,2.9,-1.1
O=[N+]([O-])c1cccc2nc3ccccc3c(NCCCn3ccnc3[N+](=O)[O-])c12,-1.8,2.5,-9.8,-2.5
CCN(CC)S(=O)(=O)c1cccc(C(=O)N/N=C/c2ccc(O)c(O)c2O)c1,26.8*,2.6,2.9,-7.7
Cc1ccc(F)cc1C(=O)N1CCOCC1c1cc(C(=O)Nc2ccccc2)no1 (stereo not given),-1.4,-0.6,-0.6,32.8*
CCOC(=O)c1[nH]ncc1CN1CCCC(C(=O)c2ccc(SC)cc2)C1 (stereo not given),0.8,1.3,-6.1,2.8
COc1ccc(C)cc1NC(=O)C1CCCN(S(=O)(=O)c2ccc3c(c2)CCCN3C(C)=O)C1 (stereo not given),0.6,-1.6,2.8,0.8
COCCN=C1Sc2ccccc2[C@@H]2C[C@H]3[C@H](CON3C)CN12,24.2*,1.4,-3.4,-1.6
N=C(N)SCP(=O)(c1ccccc1)c1ccccc1,67.8*,2.0,-0.1,-3.6
N#Cc1ccc(/C=C/C(=O)c2ccc3c(c2)OCO3)cc1,-4.6,1.6,-2.0,25.6*
Cc1cccnc1NC(=O)Nc1cccc(F)c1,-1.2,0.7,3.7,-0.6
COc1cc(OC)cc(-c2nnc(SCc3ccc(C(=O)O)cc3)o2)c1,22.3*,2.2,2.6,1.2
CC(=O)Nc1cccc(C(=O)/C=C/c2ccco2)c1,21.5*,4.4,-0.5,1.2
Cc1nn(C)c(C)c1C1C(C#N)=C(N)OC2=C1C(=O)CCC2 (stereo not given),-0.8,-0.1,9.3,21.4*
Cc1nnc(NC(=O)C2CC(=O)N(c3ccccc3)C2)s1 (stereo not given),4.8,-8.0,4.0,3.8
Cc1ccc(NC(=S)N(CCN(C)C)Cc2cccs2)c(C)c1,21.9*,-0.7,3.5,-1.9
SMILES,PRMT1 FP inh,LEDGF integ inh,MBD2 inh,UHRF1 MBD2 ctr
CCOc1ccc(CC(=O)N2N=C(C)CC2(O)C(F)(F)F)cc1 (stereo not given),-1.1,-1.9,3.0,28.9*
C[C@@H]1CN([C@@H](C)CO)C(=O)CCCn2nncc2CO[C@@H]1CN(C)C(=O)Nc1ccccc1C(F)(F)F,6.9,-3.9,-1.3,21.8*
CCCc1nc2c(Cl)cc(C(F)(F)F)cn2c1Cc1ccc(OC)cc1C,1.4,-1.2,5.8,22.3*
CC(=O)N1CCc2cc(S(=O)(=O)NCCC(=O)Nc3cccc(C)c3)ccc21,0.0,-1.1,6.1,21.9*
Cc1cc(C)c2c(c1)NC(C(=O)O)C1CC=CC21 (stereo not given),31.8*,31.2*,15.5*,39.2*
CCCCCc1ccc(NC(=O)OCCCN2CCC3(CCC(c4ccccc4)CC3)C2=O)cc1 (stereo not given),0.7,2.0,6.5,3.1
CC1(NC(=O)Nc2cccc(Br)c2)CCS(=O)(=O)C1 (stereo not given),-2.3,-0.8,0.7,1.0
O=[N+]([O-])c1c(Nc2ccc(O)cc2)cc(Cl)c2nonc12,76.8*,2.8,-16.4,-7.1
CC1CCCCC1NC(=O)c1c(O)nc2ccccn2c1=O (stereo not given),-5.5,-0.3,-2.0,0.4
CCc1ccc(-n2c(=O)c3c(C)c(C(=O)N(C)C)sc3n(CC(=O)NCC3CCCO3)c2=O)cc1 (stereo not given),1.5,-1.6,6.7,5.1
CCS(=O)(=O)NCC(c1cccnc1)N1CCN(c2ccc(OC)cc2)CC1 (stereo not given),-3.3,0.6,2.8,21.9*
O=C(CCNS(=O)(=O)c1ccc(OC(F)(F)F)cc1)Nc1cccc(S(=O)(=O)N2CCCC2)c1,1.8,1.3,-0.6,0.9
O=C(CN1CCN(S(=O)(=O)c2ccc(F)c(Cl)c2)CC1)N1CCOCC1,2.2,-0.2,4.3,1.5
O=C1C(Cl)=C(N2CCOCC2)C(=O)N1c1ccc(Br)cc1,25.3*,-1.3,-0.6,-1.1
C[C@H]1[C@@H](OC(=O)Nc2ccc(C#N)cc2)CC[C@@]23CCCN2C(=O)CCC[C@@H]13,-1.0,-0.9,-0.3,-1.7
CCC(Sc1nc2cc(OC)c(OC)cc2c(=O)n1Cc1ccc(OC)cc1)C(=O)NCCOC (stereo not given),-4.4,4.2,-2.3,23.3*
Cc1ccc(N2C(=O)CC(Cc3cc(C)cc(C)c3)C2=O)cc1 (stereo not given),6.5,-5.3,10.6,23.6*
COc1ccc(OCC(=O)Sc2ccc(C)cc2)cc1,33.4*,2.4,-3.6,-0.7
COc1ccc(NC(=O)CC2SC(N3CCOCC3)=NC2=O)cc1OC (stereo not given),-1.9,2.6,-0.7,-1.2
CCOc1ncccc1C(=O)N1CCN(C(=O)c2ccccc2)CC1,-4.8,2.0,12.8,21.0*
Cc1ccc(S(=O)(=O)NCc2ccccc2)cc1C(=O)NC(C)c1ccc(S(N)(=O)=O)cc1 (stereo not given),-2.5,-1.4,0.2,0.8
COC(=O)NCc1ccc2c(c1)OCO2,-0.3,-4.8,-1.1,-2.5
Cc1nc2ccc(NC(=O)c3ccc(F)cc3Cl)cc2c(=O)[nH]1,4.3,-1.9,-1.5,1.5
Fc1cccc(Cl)c1CNC(c1ccccc1)c1ccccc1,-2.8,2.1,-3.7,58.0*
S=c1[nH]nc(-c2cc(-c3ccccc3)n[nH]2)n1/N=C/c1c(Cl)cccc1Cl,6.2,-1.5,2.2,-2.6
SMILES,PRMT1 FP inh,LEDGF integ inh,MBD2 inh,UHRF1 MBD2 ctr
Cc1ccc(Cc2c(-c3ccc(C)cc3)nc3ccc(Br)cn23)cc1,-0.1,7.4,0.2,21.7*
O=C1CCC(CNc2ccccc2)N1c1ccccc1 (stereo not given),-1.8,8.3,5.2,5.7
CCn1nc(C)c(NC(=O)c2ccc(Cl)cc2)c1C,-2.5,4.9,12.6,27.3*
Cc1ccc(C)c(S(=O)(=O)Nc2ccc3oc(C)c(C(=O)O)c3c2)c1,7.5,8.6,2.3,23.7*
O=C(Nc1ccc(OCc2ccccc2)cc1)Nc1cccnc1,-1.5,-0.1,-4.7,1.3
Cc1nc2c3ccccc3nc(NNC(=O)CCC(=O)N3CCCC(C)C3)n2n1 (stereo not given),-1.7,2.9,0.4,0.6
